# PubChem BioAssay (NCATS)
# Results filed as inconclusive are left out. Where a call stands in place of a potency, no number is given. Calls of active or inactive are those of the source. Calls come from the whole dose curve; as a rule, active = well fitted curve in the direction sought with a large enough effect; inconclusive = small, poorly fitted or top-dose-only effect, or another doubt; inactive = no such curve, though single readings can be large; an effect the other way counts as inactive or inconclusive.
# Assays:
# [1] = Counterscreen for APE1 Inhibitors: Fluorescent Dye Displacement Validation Assay (AID 1707)
# How it was run: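 Thiazole Orange (250 nM) bound to 50 nM TAMRA-labelled dsDNA with tetrahydrofuran abasic site; displacement by DNA-binding compounds lowers fluorescence. Buffer 50 mM Tris-HCl pH 7.5, 50 mM NaCl, 2 mM MgCl2, 0.01% Tween-20; endpoint read at 480/540 nm.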
# [2] = qHTS for differential inhibitors of proliferation of Plasmodium falciparum line 7G8 (AID 1815);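 note: parasite growth measured after three days of incubation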; note: potency is the fitted concentration of half-maximal effect
# [3] = qHTS for differential inhibitors of proliferation of Plasmodium falciparum line D10 (AID 1877);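 note: parasites grown with compound for 72 h before DNA staining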; note: potency is the fitted concentration of half-maximal effect
# [4] = HEK293 18hr Apoptosis Induction qHTS against the NCATS CANVASS Library (AID 1347357)
# How it was run: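 Natural products applied to HEK293 for 18 hr; Caspase-Glo 3/7 readout.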
# [5] = HEK293 24hr Apoptosis Induction qHTS against the NCATS CANVASS Library (AID 1347359)
# How it was run: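 HEK293 cells (500/well, DMEM + 10% FBS) were exposed to compounds in an 11-point series for 24 hours at 37 degrees C, then caspase-3/7 activity was read by Caspase-Glo DEVD luciferase luminescence after 15 min.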
# [6] = system: NAD(P)H diaphorase (Clostridium kluyveri); experiment: Diaphorse counterscreen qHTS: Assay Interference Panel against the NCATS CANVASS Library (AID 1347362)
# How it was run: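 Clostridium kluyveri diaphorase in PBS with 0.01% Tween-20 was preincubated 15 min at room temperature in the dark with compounds (11-point series). Resorufin fluorescence (ex 525/20, em 598/25) was read 5 min after adding resazurin/NADH.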
# [7] = molecular target: Luciferin 4-monooxygenase (Photinus pyralis) (UniProt P08659); experiment: Firefly luciferase counterscreen qHTS: Assay Interference Panel against the NCATS CANVASS Library (AID 1347363); note: series mostly up to about 57 µM
# Chain of Luciferin 4-monooxygenase (Photinus pyralis) (P08659 whole entry, looked up): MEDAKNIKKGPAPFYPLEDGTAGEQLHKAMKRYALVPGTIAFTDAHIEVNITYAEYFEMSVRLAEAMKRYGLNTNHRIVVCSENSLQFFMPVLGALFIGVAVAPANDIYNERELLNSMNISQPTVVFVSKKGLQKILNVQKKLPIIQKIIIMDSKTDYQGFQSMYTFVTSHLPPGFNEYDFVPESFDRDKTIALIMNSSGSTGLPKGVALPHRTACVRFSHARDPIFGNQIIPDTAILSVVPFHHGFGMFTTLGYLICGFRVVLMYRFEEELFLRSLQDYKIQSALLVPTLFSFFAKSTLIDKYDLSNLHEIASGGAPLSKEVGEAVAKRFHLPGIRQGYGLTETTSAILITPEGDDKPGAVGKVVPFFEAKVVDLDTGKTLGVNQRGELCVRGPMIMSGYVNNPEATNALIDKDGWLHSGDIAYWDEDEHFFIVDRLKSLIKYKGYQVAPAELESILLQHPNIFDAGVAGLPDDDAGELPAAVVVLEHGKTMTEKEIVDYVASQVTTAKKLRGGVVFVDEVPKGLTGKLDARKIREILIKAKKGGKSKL
# How it was run: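 Purified P. pyralis luciferase was added to compounds (11-point series) preincubated 15 min at room temperature with substrate containing 0.013 mM D-luciferin and 0.013 mM ATP; luminescence was read after 5 min.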
# [8] = SDT Cancer Cell Toxicity qHTS against the NCATS CANVASS Library (AID 1347365); note: nearly all actives have a fitted effect of over 60% in size; note: potency is the fitted concentration of half-maximal effect
# How it was run: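 SDT dog glioma cells (500/well) exposed to an 11-point compound series for 72 hr at 37C, 5% CO2. Cytotoxicity read as ATP content by CellTiterGlo luminescence; bortezomib titration as control.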
# [9] = KB-3-1 Cancer Cell Toxicity qHTS against the NCATS CANVASS Library (AID 1347366); note: nearly all actives have a fitted effect of over 75% in size; note: potency is the fitted concentration of half-maximal effect
# How it was run: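 Cytotoxicity toward KB-3-1 cells (500/well, DMEM + 10% FBS) was scored by CellTiter-Glo luminescence following 72 hr exposure at 37C, with bortezomib titrated as control.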
# [10] = G06 Cancer Cell Toxicity qHTS against the NCATS CANVASS Library (AID 1347368); note: nearly all actives have a fitted effect of over 60% in size; note: potency is the fitted concentration of half-maximal effect
# How it was run: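 G06 dog glioma cells, 500 per well, exposed 72 hr at 37C, 5% CO2 to compounds in an 11-point series. Cytotoxicity read as ATP content by CellTiterGlo luminescence.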
# [11] = MCF7 Cancer Cell Toxicity qHTS against the NCATS CANVASS Library (AID 1347369)
# How it was run: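 This 72 hr qHTS scored MCF7 viability by CellTiterGlo luminescence, with 500 cells/well; bortezomib titration ran as control.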
# [12] = qHTS for ATAD5 Antagonist screened against the NCATS CANVASS Library (AID 1347370);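 note: HEK293T cells carrying an ATAD5 luciferase reporter co-treated with 10 µM 5-fluorouridine; series mostly up to about 46 µM; nearly all actives have a fitted effect of over 65% in size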
# How it was run: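 HEK293T cells with stably integrated ATAD5-luciferase reporter, 2000/well, 5 h attachment; compounds plus 10 µM 5-fluorouridine, 16 h at 37 °C. Luciferase luminescence read, with CellTiter-Fluor viability read first.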
# [13] = J3T Cancer Cell Toxicity qHTS against the NCATS CANVASS Library (AID 1347371); note: potency is the fitted concentration of half-maximal effect
# How it was run: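 J3T dog glioma cells, 500 per well, treated 72 h at 37C with compounds (11-point qHTS); viability from ATP content by CellTiterGlo luminescence; bortezomib titration as control.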
# [14] = molecular target: Nuclear receptor subfamily 1 group I member 3 (Homo sapiens) (UniProt Q14994); experiment: qHTS for Constitutive Androstane Receptor (CAR) Agonist screened against the NCATS CANVASS Library (AID 1347373);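 note: every well also contained 1.5 µM PK11195 alongside the test compound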
# Chain of Nuclear receptor subfamily 1 group I member 3 (Homo sapiens) (Q14994 whole entry, looked up): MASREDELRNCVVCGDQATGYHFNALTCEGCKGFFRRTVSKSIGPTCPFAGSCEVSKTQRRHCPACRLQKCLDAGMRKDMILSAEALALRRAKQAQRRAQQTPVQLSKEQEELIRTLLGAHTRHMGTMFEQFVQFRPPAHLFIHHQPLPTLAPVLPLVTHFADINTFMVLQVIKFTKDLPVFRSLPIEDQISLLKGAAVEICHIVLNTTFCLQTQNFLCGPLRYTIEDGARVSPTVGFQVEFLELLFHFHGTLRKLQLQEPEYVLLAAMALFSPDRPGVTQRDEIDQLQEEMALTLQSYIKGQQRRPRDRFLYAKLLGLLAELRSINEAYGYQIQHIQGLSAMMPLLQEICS
# How it was run: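 HepG2 cells stably carrying hCAR and a CYP2B6-2.2kb luciferase reporter, treated 24hr at 37C with compounds plus 1.5uM PK11195; activation by ONE-Glo luminescence, viability by CellTiter-Fluor.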
# [15] = qHTS for Hypoxia signaling pathway (HIF-1) antagonists against the NCATS CANVASS Library (AID 1347374);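 note: HRE-bla ME-180 cells stimulated with cobalt chloride to stabilize HIF-1alpha; series mostly up to about 38 µM; nearly all actives have a fitted effect of over 60% in size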
# How it was run: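 HRE-bla ME-180 cells in medium with 0.5% dialyzed FBS received compounds (11-point series) plus CoCl2 (60 uM addition stock) for 17 hrs at 37C. Beta-lactamase activity read with CCF4 (405 nm ex, 460/530 nm em); CellTiter-Glo viability measured in same wells.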
# [16] = Inflammasome Signaling qHTS Counterscreen: IL-1-beta AlphaLISA counterscreen against the NCATS CANVASS Library (AID 1347381);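 note: cell-free check with purified IL-1β in medium and no THP-1 cells; series mostly up to about 57 µM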
# How it was run: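 Cell-free interference check: compounds added to medium spiked with 4 pg purified IL-1β. Anti-IL-1β acceptor beads (6 ug/mL) with 0.6 nM biotinylated antibody added for 1 h at RT, then streptavidin donor beads (24 ug/mL) for 30 min in the dark. AlphaLISA read at 680/615 nm.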
# [17] = Cytotoxicity qHTS for assessment of Hepg2 cells membrane integrity screened against the NCATS CANVASS Library (AID 1347387)
# How it was run: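 HepG2 cells (2000/well) attached overnight, then exposed 5 hr at 37C to compounds in an 11-point series (0.59 nM - 46 uM final). LDH release from damaged membranes read fluorometrically (CytoTox-ONE; 560/590 nm) after 10 min at room temperature.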
# [18] = qHTS assay for small molecule disruptors of mitochondrial membrane potential screened against the NCATS CANVASS Library (AID 1347389); note: series mostly up to about 46 µM; nearly all actives have a fitted effect of over 60% in size
# How it was run: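 HepG2 cells (2,000/well) plated overnight, then exposed to compounds in 11-point qHTS series for 1 h at 37C before 30 min Mito-MPS dye; depolarization read as fall in red aggregate (590 nm) to green monomer (535 nm) fluorescence.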
# [19] = qHTS for activators of dead-cell proteases activity screened against the NCATS CANVASS Library (AID 1347392);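 note: luminescence from protease leaking out of membrane-damaged cells cleaving impermeant substrate; rising signal means more cytotoxicity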
# How it was run: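 HepG2 cells (2000/well) attached 18 h at 37C, then exposed 5 h to compounds (11-point qHTS). Dead-cell protease activity read as luminescence from cell-impermeant AAF-aminoluciferin substrate after 15 min at room temperature.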
# [20] = Vero-766 cells viability qHTS against the NCATS CANVASS Library: Counterscreen for Zika virus inhibition assay (AID 1347394); note: nearly all actives have a fitted effect of over 60% in size; note: potency is the fitted concentration of half-maximal effect
# How it was run: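 Counterscreen for toxicity: Vero 766 cells exposed 72 h to an 11-point compound series, viability by CellTiter-Glo.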
Compound,Potency [1],Potency [2],Potency [3],Potency [4],Potency [5],outcome [6],outcome [7],Potency [8],Potency [9],Potency [10],Potency [11],Potency [12],Potency [13],outcome [14],Potency [15],outcome [16],outcome [17],Potency [18],Potency [19],Potency [20]
N#CC(C#N)=Cc1ccc([N+](=O)[O-])c(O)c1,inactive,inactive,inactive,–,–,–,–,–,–,–,–,–,–,–,–,–,–,–,–,–
COc1cc(CCN)ccc1O,inactive,inactive,inactive,–,–,–,–,–,–,–,–,–,–,–,–,–,–,–,–,–
COc1ccc(CCN)cc1O,inactive,inactive,inactive,–,–,–,–,–,–,–,–,–,–,–,–,–,–,–,–,–
CCN1C[C@]2(C)CC[C@@H](O)[C@]34C1[C@H](C[C@H]23)C12CCC(CC14)[C@](O)(CO)[C@H]2O (some centres not stated),–,–,–,inactive,inactive,inactive,inactive,inactive,inactive,inactive,inactive,inactive,inactive,inactive,inactive,inactive,inactive,inactive,inactive,inactive
COc1ccc(C23Oc4cc(OC)cc(OC)c4[C@](O)([C@H](c4ccccc4)C2C(=O)NCCCCNC(=O)c2ccccc2)[C@@H]3O)cc1 (some centres not stated),–,–,–,inactive,inactive,inactive,inactive,inactive,inactive,inactive,inactive,inactive,inactive,inactive,inactive,inactive,inactive,inactive,inactive,inactive
C[N+]1(C)CCc2cc3c(cc2C1C1OC(=O)c2c1ccc1c2OCO1)OCO3 (configuration not stated),inactive,inactive,inactive,–,–,–,–,–,–,–,–,–,–,–,–,–,–,–,–,–
CO[C@@H](/C=C/CC/C=C/C(=O)O)[C@@H](O)[C@H](C)/C=C(\C)[C@@H](O)[C@H](C)C(=O)CCCC1CC(=O)NC(=O)C1,–,–,–,inactive,inactive,inactive,inactive,inactive,inactive,inactive,inactive,inactive,inactive,inactive,inactive,inactive,inactive,inactive,inactive,inactive
CN1CCc2cc(O)cc3c2C1Cc1ccc(O)c(O)c1-3 (configuration not stated),inactive,8.91 µM (active),12.6 µM (active),–,–,–,–,–,–,–,–,–,–,–,–,–,–,–,–,–
CC(=O)N[C@H]1CCN2CCC[C@H]12,–,–,–,inactive,inactive,inactive,inactive,inactive,inactive,inactive,inactive,inactive,inactive,inactive,inactive,inactive,inactive,inactive,inactive,inactive
COC(=O)C1=C2Nc3ccccc3[C@@]23CCN2CC(C(C)=O)C1C[C@H]23 (some centres not stated),–,–,–,inactive,inactive,inactive,inactive,inactive,inactive,inactive,inactive,inactive,inactive,inactive,inactive,inactive,inactive,inactive,inactive,inactive
CNCCc1ccc(O)cc1,–,–,–,inactive,inactive,inactive,inactive,inactive,inactive,inactive,inactive,inactive,inactive,inactive,inactive,inactive,inactive,inactive,inactive,inactive
CCC(=O)CCCCC[C@@H]1NC(=O)[C@H]2CCCCN2C(=O)[C@H]([C@@H](C)CC)NC(=O)[C@H](Cc2cn(OC)c3ccccc23)NC1=O,–,–,–,inactive,inactive,inactive,inactive,1.05 µM (active),1.18 µM (active),0.743 µM (active),inactive,inactive,5.9 µM (active),inactive,inactive,inactive,inactive,inactive,inactive,1.86 µM (active)
COc1ccc2[nH]cc(CCN(C)C)c2c1,inactive,inactive,inactive,–,–,–,–,–,–,–,–,–,–,–,–,–,–,–,–,–
CC1=CC2CC[C@@H]3[C@@H](C)C[C@H](C)[C@@H](C1)N23 (some centres not stated),–,–,–,inactive,inactive,inactive,inactive,inactive,inactive,inactive,inactive,inactive,inactive,inactive,inactive,inactive,inactive,inactive,inactive,inactive
